# From PubChem
# Dicer inh – blocks human Dicer maturation of pre-miR-21; Q9UPY3; cat-ELCCA pre-miR-21 Dicer processing, chemiluminescence; stronger effect = higher value; z-score at 25 µM; actives 6% (n = 47,000); in the data active means z-score above about 3, passing the limit was not always enough;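 further: higher signal means more uncleaved substrate so more Dicer inhibition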
# Hits are given with their value; n = inactive. The entries come from a sample that favours hits as a whole.
SMILES,Dicer inh
CCOc1ccc(S(=O)(=O)n2c(C)nc3ccccc32)cc1,n
C=CCC(c1ccco1)N(C(C)=O)c1ccccc1 (centres undefined),n
CC(=O)NCc1c(F)cccc1Cl,n
O=S(=O)(Oc1cc(Cl)cc(Cl)c1)c1cc(S(=O)(=O)c2ccccc2)cs1,n
NNC(=O)c1cc(C(F)(F)F)cc(C(F)(F)F)c1,n
CCOc1cc(C2C(C(=O)OCc3ccc(OC)cc3)=C(C)NC3=C2C(=O)CC(C)(C)C3)ccc1O (centres undefined),n
COc1cccc(CN2CCN(Cc3ccc4c(c3)OCO4)CC2)c1OC,3.5
Cc1c(O)c(=O)n(-c2ccccc2)n1C,n
Cn1cc(C(=O)Nc2ccc(F)c(F)c2F)c(N)n1,n
CCOC(=O)C(NC(=O)c1ccccc1Cl)(Nc1ccccn1)C(F)(F)F (centres undefined),3.4
CCOC(=O)C(=CNc1nc2ccc(F)cc2s1)C(=O)OCC,n
Cc1cc(Cl)ccc1NCN1C(=O)CCC1=O,5.2
CSC(SC)=C(C#N)C(=O)c1cccc(C)c1,n
O=[N+]([O-])c1cccc(Cl)c1SCc1c(F)cccc1Cl,n
COC(=O)c1ccc(N2C(=O)C3C4c5ccccc5C(C)(c5ccccc54)C3C2=O)cc1 (centres undefined),n
O=C(Oc1ccc2c(=O)ccoc2c1)c1ccc(Cl)cc1Cl,n
CS(=O)(=O)/C(C#N)=C/Nc1ncccn1,n
COc1ccc(-c2nc3n(n2)C(c2ccc4c(c2)OCO4)C2=C(CC(C)(C)CC2=O)N3)cc1OC (centres undefined),3.04
CCc1nnc2sc(-c3ccc(N)cc3)nn12,3.4
Cn1c(=O)[nH]c(=O)c2c1nc(NCCc1ccccc1)n2CCO,n
O=C1CCCc2nc3c(cc21)C(=O)CCC3,4
COc1cc(C2CC(=O)Nc3nc(N)[nH]c(=O)c32)ccc1OCc1cccc(Cl)c1 (centres undefined),n
CCOC(=O)C(NC(=O)CC)(Nc1ccc(C)c(C)c1)C(F)(F)F (centres undefined),n
O=C(Nc1cc(-c2nc3cc(Cl)ccc3o2)ccc1Cl)c1ccco1,n
CCCCc1c(C)nc(SC)[nH]c1=O,5.31
SMILES,Dicer inh
COc1ccccc1-c1nc(SCC(=O)c2ccccc2)n[nH]1,n
COc1ccc(O)c(C(=O)CC(=O)c2ccc(F)cc2)c1,n
Cc1cc(C)c(S(=O)(=O)Nc2cccc3ccc(C)nc23)c(C)c1,n
CCCCC(=O)N(c1ccc2oc(=O)sc2c1)S(=O)(=O)c1ccc(C(=O)O)cc1,n
c1ccc(Nc2nc(-c3cccs3)cs2)cc1,n
CCCc1cnc(N2CCN(S(=O)(=O)c3sc4ccc(Cl)cc4c3C)CC2)nc1,n
COc1ccc(C(C[N+](=O)[O-])Sc2ccc(N)cc2)cc1 (centres undefined),n
CCn1cc(C(=O)O)c(=O)c2cc(F)c(N3CCN(S(=O)(=O)c4ccc(Cl)cc4)CC3)cc21,3.5
COc1ccccc1OCCSc1nc2ccccc2[nH]1,n
CC(C)(C)OC(=O)NCCNS(=O)(=O)c1ccc(N2C(=O)CC3(CCCC3)C2=O)c(Cl)c1,n
CCCCCOC(=O)C1=C(C)NC2=C(C(=O)CC(C)(C)C2)C1c1ccc(C(=O)OC)cc1 (centres undefined),n
CC(C)c1nnc(NC(=O)C2c3ccccc3Oc3ccccc32)s1,n
Nc1ccc2nc(-c3ccc(-c4nc5ccc(N)cc5[nH]4)cc3)[nH]c2c1,n
O=c1c2oc3nc(-c4ccccc4)cc(-c4ccco4)c3c2ncn1/N=C/c1ccc(F)cc1,n
Cc1cc(C)nc(Nc2n[nH]c(Cc3ccccc3)n2)n1,n
CN1C(=O)c2cccc3c(S(=O)(=O)NCCCC(=O)O)ccc1c23,n
CC1=CC(C)C2COC(c3ccccc3O)C1C2 (centres undefined),n
C#CCSc1nc(=O)c2cccnc2n1-c1ccc(Br)cc1,n
CN(C)C(=O)C12CCC(C)(C(=O)C1)C2(C)C (centres undefined),3.14
CC(=O)Oc1ccc2oc(=O)sc2c1,n
Cc1ccc(Oc2c(C(F)(F)F)oc3c(CN4CCOCC4)c(O)ccc3c2=O)cc1,n
CN(C)c1ccc(NCc2ccccn2)cc1,n
O=C1c2cccc3cccc(c23)C(=O)N1c1ccccc1O,n
CCN1C(=O)C(NC(C)=O)c2cc(C)cc(C)c21 (centres undefined),n
Cc1ccc(C)c(Oc2coc3cc(OCC(=O)OCC(C)C)ccc3c2=O)c1,n
SMILES,Dicer inh
CCOC(=O)c1c(NC(=O)c2cccs2)sc(C(=O)Nc2ccc3c(c2)OCO3)c1C,n
Nc1cccc(C(=O)CC2(O)C(=O)Nc3ccc(Br)cc32)c1 (centres undefined),n
O=c1oc(-c2sc3ccccc3c2Cl)nc2cc(Cl)ccc12,n
CCOc1ccc(Oc2nc(NCC(C)C)nc(N3CCOCC3)n2)nn1,5.8
N#Cc1nc(-c2ccc(F)cc2)oc1N1CCOCC1,n
CCCCOc1cccc(C2c3c(oc4ccccc4c3=O)C(=O)N2c2nnc(C)s2)c1 (centres undefined),n
CC(C)S(=O)(=O)c1csc(C(=O)N/N=C/c2ccccc2)c1-n1cccc1,n
CCOC(=O)COc1ccc2c(C)c(Cc3c(Cl)cccc3Cl)c(=O)oc2c1,3.3
